In PubChem BioAssay (NCATS):
Results filed as inconclusive are left out. Where a call stands in place of a potency, no number is given. Calls of active or inactive are those of the source. The call rests on the fitted dose curve; in most records, active means well fitted inhibition curve with a large enough effect; inconclusive means small, poorly fitted or top-dose-only effect; inactive means flat fitted curve, though single readings scatter.

Assays:
[1] = biological target: Calcium and integrin-binding protein 1 (Homo sapiens) (UniProt Q99828); experiment: Primary qHTS for Identification of Calcium Integrin Binding Protein 1 (CIB1) Competitor (AID 1508620);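 further: GST tagged CIB1 binding a fluorescein labelled alphaIIb integrin peptide tracer; top concentration of the series differs between compounds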
Calcium and integrin-binding protein 1 (Homo sapiens), sequence (Q99828 whole entry, looked up): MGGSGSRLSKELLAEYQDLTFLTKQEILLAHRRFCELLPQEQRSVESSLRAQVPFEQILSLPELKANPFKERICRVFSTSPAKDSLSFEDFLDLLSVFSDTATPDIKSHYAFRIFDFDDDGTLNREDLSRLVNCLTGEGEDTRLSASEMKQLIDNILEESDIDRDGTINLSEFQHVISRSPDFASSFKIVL
Outline: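 CIB1-GST (1 uM final) and compound incubated 15 min at room temperature before adding FITC-alphaIIb peptide tracer (100 nM final). Competition for binding read by fluorescence polarization (ex 480, em 540) after another 15 min at room temperature.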

[2] = Primary qHTS for inhibitors of nuclear receptor binding SET domain protein 2 (NSD2) in an isogenic RCH-ACV NSD2 p.E1099K mutant (9B) (AID 1645876); further: nearly all actives have a fitted effect of over 70% in size; further: potency means the concentration at half of the fitted maximal effect

| Compound | Potency [1] | Potency [2] |
| --- | --- | --- |
| Cn1cc(C2=C(c3coc4ccccc34)C(=O)NC2=O)c2cc(Br)ccc21 | inactive | 18.4 µM (active) |
| CC(C)n1c(=O)c(C(=O)NC2CC3CCC(C2)N3C[C@@H](O)CN(C)S(C)(=O)=O)cc2ccccc21 (stereo partly specified) | inactive | inactive |
| CCNC1(C(N)=O)CN(c2nc(C)nc3c(-c4ccc(Cl)cc4)c(-c4ccccc4Cl)nn23)C1 | inactive | 20.5 µM (active) |
